Calls of active or inactive are those of the source. Unless noted, the rule behind the calls is not given here.
How the values were obtained:
[1] = kinase inhibitors against Plasmodium liver-stage infection, cell-based, known kinase inhibitor set, luminescence, hepatoma host viability (AID 624392); conditions: Plasmodium liver stage in hepatoma cells, luciferase luminescence, concentration not given here; liver cell % of control: measured here: host liver cell viability; parasite % of control: stronger effect = lower value;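 note: infected cells incubated roughly two days before readout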
[2] = modulators of glucocorticoid suppression of NF-kB, cell-based, luciferase, IL-1B stimulus, dexamethasone (AID 624486); conditions: NF-kB luciferase reporter, IL-1B + dexamethasone, luminescence; percent of negative control (+Dex): actives lie on both sides, concentration not given here; z-score: measured here: IL-1B alone, no Dex;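 for percent of negative control (+Dex): 100% = mean signal of vehicle control wells on the plate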
[3] = kinase inhibitors altering Pseudomonas killing of worms, whole organism (AID 651566);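 note: tested at 14 µM; sign flipped so higher z means a lower ratio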; conditions: C. elegans killed by P. aeruginosa, survival ratio
[4] = activators of macrophage pro-inflammatory response, cell-based, murine, luminescence (AID 652131); conditions: murine macrophage pro-inflammatory reporter, stronger effect = higher value
[5] = biological target: Cellular tumor antigen p53 (Homo sapiens) (UniProt P04637); experiment: kinase inhibitors altering GFP-p53 stability in HPV16-positive cells, imaging, known kinase inhibitor set, EGFP/DsRed ratio (AID 1053116); conditions: stronger effect = higher value; EGFP object count: measured here: GFP-p53 positive objects count;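 note: cells exposed to compounds for 24 h at 37 °C before reading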
[6] = IRF3 reporter activation in THP-1 macrophages, cell-based, PMA-stimulated THP-1, luminescence (AID 1053176); conditions: PMA-differentiated THP-1, IRF3 reporter luminescence; stronger effect = higher value
[7] = survival rescue of mitochondrial mutant cells in low glucose, primary screen, MELAS cybrids, Rieske KO mouse fibroblasts, CellTiter-Glo (AID 1508586;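 active = mean z-score across replicates of 1.96 or higher in either the MELAS or the Rieske mutant cell line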;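 note: z relative to plate mean and SD of compound and empty wells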)
[8] = MELAS cybrid survival, CellTiter-Glo 48 h, stronger effect = higher value
[9] = Rieske KO mouse fibroblast survival, CellTiter-Glo 72 h

Chain of Cellular tumor antigen p53 (Homo sapiens) (P04637 whole entry, looked up): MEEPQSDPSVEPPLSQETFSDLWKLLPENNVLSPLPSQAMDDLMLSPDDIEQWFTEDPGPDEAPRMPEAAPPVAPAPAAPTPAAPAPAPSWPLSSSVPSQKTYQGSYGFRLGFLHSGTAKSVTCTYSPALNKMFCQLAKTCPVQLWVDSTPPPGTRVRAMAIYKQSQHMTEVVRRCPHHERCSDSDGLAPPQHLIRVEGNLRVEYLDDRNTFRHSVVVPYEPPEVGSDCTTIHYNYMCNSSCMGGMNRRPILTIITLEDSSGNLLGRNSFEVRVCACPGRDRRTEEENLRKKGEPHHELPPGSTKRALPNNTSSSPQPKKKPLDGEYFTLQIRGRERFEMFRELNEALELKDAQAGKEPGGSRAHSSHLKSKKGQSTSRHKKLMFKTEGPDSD

Structure (SMILES)	liver cell % of control [1] [%]	parasite % of control [1]	percent of negative control (+Dex) [2]	z-score [2]	z-score [3]	z-score [4]	EGFP object count [5]	EGFP/DsRed ratio [5]	fraction signal [6]	z-score [7, 8]	z-score [7, 9]
c1cc(-c2cnn3nc(N4CCOCC4)ccc23)nc(NC2CC2)n1	147	177% (inactive)	59.5% (inactive)	-2.65	-0.225 (inactive)	-1.49 (inactive)	3.5	0.0725 (inactive)	-0.008 (inactive)	0.731 (inactive)	-0.389
CN(C)CCCNc1nccc(-c2c(-c3ccc(F)cc3)nn3cc(C(F)(F)F)ccc23)n1	98.2	96.1% (inactive)	93.5% (inactive)	0.05	0.5 (inactive)	2.64 (inactive)	4	0.104 (inactive)	-0.008 (inactive)	0.443 (inactive)	-0.332
NC(=O)c1sc(-n2cnc3cc(C(F)(F)F)ccc32)cc1OCc1ccccc1Br	109	113% (inactive)	94.5% (inactive)	0.595	0.64 (inactive)	-0.704 (inactive)	10.5	0.407 (inactive)	-0.0005 (inactive)	0.066 (inactive)	-0.5
NC(=O)c1cc(-c2ccncc2)cc(-c2ccccc2)c1N	95.8	55.5% (inactive)	52% (inactive)	-4.61	-0.845 (inactive)	-1.14 (inactive)	2.5	0.104 (inactive)	0.0085 (inactive)	-0.817 (inactive)	-0.475
CCn1c(-c2nonc2N)nc2c(C#CC(C)(C)O)nc(CN3CCCC3)cc21	107	162% (inactive)	85.5% (inactive)	-0.04	-0.175 (inactive)	0.541 (inactive)	4	0.0701 (inactive)	0.0045 (inactive)	-0.869 (inactive)	0.697
Cn1c(-c2nonc2N)nc2cnccc21	87.4	106% (inactive)	70.5% (inactive)	-2.13	-0.36 (inactive)	-0.113 (inactive)	4.5	0.0787 (inactive)	-0.0065 (inactive)	-0.058 (inactive)	-0.308
O=C(Nc1ccc(Oc2ccc3nc(NC(=O)c4ccccc4)[nH]c3c2)cc1)Nc1cc(C(F)(F)F)ccc1F	151	113% (inactive)	102% (inactive)	0.635	-0.485 (inactive)	-1.71 (inactive)	2.5	0.0378 (inactive)	-0.006 (inactive)	8.17 (active)	1.84
CCCN1CCC=C(c2ccc(Nc3nc(Nc4ccccc4C(N)=O)c4cc[nH]c4n3)c(C)c2)C1	86.8	580% (inactive)	88% (inactive)	-0.67	0.47 (inactive)	-1.61 (inactive)	4	0.193 (inactive)	0 (inactive)	-0.329 (inactive)	0.0526
CS(=O)(=O)CCNCc1nc(-c2ccc3ncnc(Nc4ccc(F)c(Cl)c4)c3c2)cs1	103	148% (inactive)	70.5% (inactive)	-1.57	0.63 (inactive)	2.24 (inactive)	6.5	0.211 (inactive)	0.002 (inactive)	0.0696 (inactive)	-0.331
CCS(=O)(=O)c1ccc(OC)c(Nc2ncc(-c3cccc(OC)c3)o2)c1	161	16.6% (inactive)	78.5% (inactive)	-0.275	0.285 (inactive)	-0.544 (inactive)	4.5	0.129 (inactive)	0.002 (inactive)	1.48 (inactive)	-0.42
COc1cc(/C=N/Nc2ncnc3[nH]ncc23)ccc1O	81.7	96.9% (inactive)	87.5% (inactive)	-0.055	0.42 (inactive)	-0.354 (inactive)	2.5	0.119 (inactive)	0.001 (inactive)	0.451 (inactive)	-0.093
COC(=O)Nc1nc2ccc(Oc3ccc(NC(=O)Nc4cccc(C(=O)O)c4)cc3)cc2[nH]1	122	180% (inactive)	118% (inactive)	1.69	0.33 (inactive)	-0.479 (inactive)	5.5	0.0528 (inactive)	-0.002 (inactive)	-0.776 (inactive)	-0.262
NS(=O)(=O)c1ccc(N=Nc2c(O)[nH]c3ccc(C(=O)NCCc4cnc[nH]4)cc23)cc1	82.2	110% (inactive)	85.5% (inactive)	-0.045	-1.15 (inactive)	-0.108 (inactive)	7.5	0.141 (inactive)	-0.0145 (inactive)	0.0573 (inactive)	-0.291
O=C1Nc2ccccc2/C1=C1\CCc2cc(O)ccc21	77.7	108% (inactive)	114% (inactive)	1.81	-1.72 (inactive)	3.73 (inactive)	8.5	0.108 (inactive)	-0.013 (inactive)	-0.0823 (inactive)	-0.0427
CCn1c(-c2nonc2N)nc2cncc(C(=O)N3CCNCC3)c21	101	140% (inactive)	111% (inactive)	0.555	-0.355 (inactive)	0.864 (inactive)	8	0.129 (inactive)	-0.005 (inactive)	-0.623 (inactive)	0.0786
O=C(Nc1n[nH]c2nc(-c3ccco3)ccc12)C1CC1	201	24% (inactive)	104% (inactive)	-0.105	-0.7 (inactive)	0.373 (inactive)	2	0.0203 (inactive)	-0.008 (inactive)	-0.235 (inactive)	-0.343
O=C(O[C@H]1CN[C@H](C#Cc2cc3ncnc(Nc4ccc5c(cnn5Cc5ccccc5)c4)c3s2)C1)N1CCOCC1	118	137% (inactive)	58% (inactive)	-2.13	1.08 (inactive)	-0.862 (inactive)	3	0.0849 (inactive)	-0.0115 (inactive)	0.875 (inactive)	-0.356
NS(=O)(=O)c1ccc(NC2CC(c3cccc(O)c3)NN2)cc1 (stereo not drawn)	92.2	101% (inactive)	81.5% (inactive)	-0.55	-1.21 (inactive)	1.01 (inactive)	5.5	0.108 (inactive)	-0.0035 (inactive)	1.31 (inactive)	-0.281
Cc1ccc(C(=O)NC2CCCCC2)cc1-c1ccc(C(=O)NCC2CC2)cc1	103	134% (inactive)	88.5% (inactive)	0.05	1.71 (inactive)	0.167 (inactive)	5.5	0.116 (inactive)	-0.007 (inactive)	-0.861 (inactive)	0.203
Cc1nc(-c2ccccc2)n2nc(NCCCN3CCOCC3)ncc12	97.3	149% (inactive)	102% (inactive)	1.35	-0.095 (inactive)	-1.16 (inactive)	4.5	0.201 (inactive)	-0.0105 (inactive)	-0.231 (inactive)	-0.21
Cc1cc(-c2ccco2)cc(C)c1/C=C/c1cncc(-c2nn[nH]n2)c1	90.5	119% (inactive)	94% (inactive)	0.125	0.545 (inactive)	4.88 (inactive)	3.5	0.0973 (inactive)	-0.008 (inactive)	-1.12 (inactive)	-0.188
Cc1nnc(-c2cccc(-c3ccc(C(=O)NCC4CC4)cc3)c2)o1	102	99.2% (inactive)	89.5% (inactive)	-0.24	0.175 (inactive)	-0.114 (inactive)	4	0.0445 (inactive)	-0.01 (inactive)	0.518 (inactive)	0.121
Cc1c2ccc(N(C)c3ccnc(Nc4cccc(S(N)(=O)=O)c4)n3)cc2nn1C	94.3	100% (inactive)	94% (inactive)	0.455	1 (inactive)	-0.277 (inactive)	3.5	0.0613 (inactive)	0.0015 (inactive)	-1.32 (inactive)	-0.151
Fc1cccc(COc2ccc(Nc3ncnc4sc(-c5cccs5)cc34)cc2Cl)c1	71.8	60.1% (inactive)	92% (inactive)	0.005	0.99 (inactive)	-0.373 (inactive)	5	0.0533 (inactive)	-0.0045 (inactive)	-0.00271 (inactive)	-0.496
O/N=C1/CCc2cc(-c3nc(C4CCNCC4)[nH]c3-c3ccncc3)ccc21	105	174% (inactive)	128% (inactive)	0.995	0.24 (inactive)	3.12 (inactive)	1	0.00487 (inactive)	0.001 (inactive)	-1.26 (inactive)	-0.635
O=C(Nc1n[nH]c2cc(-c3cc(F)ccc3F)ccc12)C1CC1	90.7	72.2% (inactive)	81% (inactive)	-0.38	-0.655 (inactive)	0.317 (inactive)	4	0.173 (inactive)	-0.0055 (inactive)	-0.186 (inactive)	-0.425
Fc1ccc(-c2ncn(C3CCNCC3)c2-c2ccnc(Oc3ccc(Oc4ccccc4)cc3)n2)cc1	58.8	102% (inactive)	99% (inactive)	0.615	-1.07 (inactive)	-0.715 (inactive)	28.5	0.354 (inactive)	-0.002 (inactive)	-0.215 (inactive)	-0.0474
CCn1c(-c2nonc2N)nc2c(C#CC(C)(C)O)ncc(OCC3CCNCC3)c21	88.1	91.5% (inactive)	86% (inactive)	-0.76	-1.35 (inactive)	3.98 (inactive)	13	0.169 (inactive)	0.002 (inactive)	0.123 (inactive)	-0.292

Reference: PubChem BioAssay
